# PubChem BioAssay AID504725 (Broad Institute, 2011)
# Results with a measured potency or affinity are listed apart. Activity calls are given as the source filed them. The rule behind the calls is not given here.
# Molecular target: KSHV LANA C-terminal domain (residues 932-1162) binding to LBS DNA (UniProt O40947)
# Test: inhibitors of C-LANA binding to LBS DNA, dose response, biochemical, fluorescence polarization, cherry-picked samples (AID 504725)
# Settings: MBP-C-LANA / FAM-LBS DNA fluorescence polarization; series mostly up to 35 µM
row,Compound,outcome
1,O=c1c2ccccc2nc(/C=C\c2ccccc2[N+](=O)[O-])n1-c1ccccc1O,inactive
2,CCn1c(O)c(N=Nc2cccc(S(=O)(=O)N3CCOCC3)c2)c(=O)n(CC)c1=S,inactive
3,COCCNC(=O)Cn1cc(/C=C2\C(=O)NC(=O)N(c3cccc(C)c3C)C2=O)c2ccccc21,inactive
4,Cc1cc(OCC(=O)OC(C)(C)C)c2c3c(c(=O)oc2c1)CCC3,inactive
5,CC(OC(=O)c1cn(C)c2ccccc12)C(=O)N1CCCC1 (stereo not drawn),inactive
6,CC(C)CC(=O)Nc1ccc(S(=O)(=O)N2CC3CC(C2)c2cccc(=O)n2C3)cc1 (stereo not drawn),inactive
7,CN(C)C1C(=O)C(C(N)=O)=C(O)C2(O)C(=O)C3=C(O)c4c(O)cccc4C(C)(O)C3C(O)C12 (stereo not drawn),inactive
8,CCOC(=O)c1c(/N=C/c2c(O)n(-c3cccc(C)c3)c(=O)[nH]c2=O)sc2c1CCCC2,inactive
9,O=c1[nH]c(=O)n(C2CCCCC2)c(O)c1C=Nc1ccc(N2CCOCC2)cc1,inactive
10,COC(=O)C1=C(c2ccc(OC(F)(F)F)cc2)C[C@@H]2CC[C@H]1N2C(=O)NC1CCCCC1,inactive
11,Cc1cc(=O)oc2cc(OCC(=O)N3CCN(Cc4ccc5c(c4)OCO5)CC3)ccc12,inactive
12,CC(Cc1ccccc1)NC(=O)NC(C)Cc1ccccc1 (stereo not drawn),inactive
13,CCCCc1ccc(C(=O)O)nc1,inactive
